Experimental data reported in ChEMBL document CHEMBL4888484, “Replenishing the malaria drug discovery pipeline: Screening and hit evaluation of the MMV Hit Generation Library 1 (HGL1) against asexual blood stage Plasmodium falciparum ,using a nano luciferase reporter read-out” (2022).
Screen size: about 4,800 compounds; about 410 (8.5%) showed an effect of 50% or more. Many of the other results were omitted from the sample, so strong results are more common in it than they were.

tested on: Plasmodium falciparum; assay: Confirmatory screen in NF54 pLDH assay, in single point, at 2uM, 72h; format: functional, Erythrocyte; settings: timepoint 72 hour

Going from `CS(=O)(=O)Nc1ccc(OC(=O)C2C3CCCCC32)cc1` (stereo unspecified) to `Cc1ccc(CS(=O)(=O)NC(=O)N2CCC(c3ccccc3)CC2)cc1`, the “% Inhibition” value falls from 11% to 10%.

First: O=C1OC2(c3ccccc31)C(c1ccccc1)CC(=O)N2Cc1ccccc1 (stereo unspecified)
Second: O=C(c1ccccc1)n1c(=O)n(C(=O)c2ccccc2)c2ccccc21
The “% Inhibition” value of the first is lower: -21% for the first, 7% for the second.

First: C[C@](O)(CCc1ccccc1)C(=O)NCCc1ncc[nH]1
Second: Cc1ccccc1C(=O)Cc1ncc[nH]1
The “% Inhibition” value of the first is lower: 6% for the first, 53% for the second.

First: Cc1ccc(C(=O)N2CC(C)CC(C)C2)cc1NCc1ncc[nH]1 (stereo unspecified)
Second: Cc1cccc2[nH]cc(CCNC(=O)N3CCC4CCC(C3)N4C)c12 (stereo unspecified)
The “% Inhibition” value of the first is lower: 8% for the first, 11% for the second.

First: CCCS(=O)(=O)NC1CCC2(CC1)OCCO2
Second: CCCN1CCC(NCc2ccc(-c3cccc(Cl)c3Cl)o2)CC1
The “% Inhibition” value of the first is lower: -18% for the first, 98% for the second.

First: COc1ccc2c(c1)CN(Cc1ccccc1Cl)CC[C@H]1COC(=O)N21
Second: COc1cccc2c1OCC(=O)N([C@@H](C)c1ccccc1)C2
The “% Inhibition” value of the first is higher: -1% for the first, -12% for the second.

Going from `CCC1=NN2C(=NC(C(=O)O)=C[C@H]2c2ccc(O)cc2)N1` to `COc1ccccc1C(=O)NC1=NN2C(=NC(c3ccc(Cl)cc3)=C[C@H]2c2ccc(Cl)cc2)N1`, the “% Inhibition” value rises from -3% to 92%.

First: Fc1ccc(C2=C[C@@H](c3ccc(Cl)cc3)N3N=C(c4ccc(Cl)cc4)NC3=N2)cc1
Second: O=C(NC1=NN2C(=NC(c3ccc(Cl)cc3)=C[C@H]2c2ccc(F)cc2)N1)c1ccc(Cl)cc1
The “% Inhibition” value of the first is higher: 97% for the first, 13% for the second.

Going from `COc1ccc([C@@H]2C=C(c3ccc(Cl)cc3)N=C3NC(NC(=O)c4ccccc4OC)=NN32)cc1` to `COc1cc(N2CCn3c(nc4cc(Cl)ccc43)C2)ccc1NC(=O)c1ccccc1OC`, the “% Inhibition” value falls from 89% to -10%.

First: COc1ccccc1C(=O)NC1=C(C)Nc2ncnn2[C@H]1c1c[nH]c2ccccc12
Second: COc1ccc(NC(=O)c2cc3c(C)nn(-c4ccccc4)c3s2)cn1
The “% Inhibition” value of the first is lower: -5% for the first, 9% for the second.

Going from `COc1cc(NC(=O)c2ccccc2Cl)cc(S(=O)(=O)c2ccc(Cl)cc2)c1` to `COc1ccccc1C(=O)N(Cc1cccs1)c1ccc(C)c(Cl)c1`, the “% Inhibition” value rises from -15% to 1%.

First: Cc1noc(Cn2c(=O)c3ccccc3n(CC(=O)Nc3cccc(Cl)c3C)c2=O)n1
Second: Cn1n[n+](CC(=O)Nc2ccccc2Cl)c2ccccc21
The “% Inhibition” value of the first is lower: 2% for the first, 3% for the second.

Compared with `Cc1cccc(N2C(=O)C3CC3C2=O)c1` (stereo unspecified), `O=C1C2C(Cc3ccccc3)NC3(C(=O)Nc4ccccc43)C2C(=O)N1c1cccc(C(F)(F)F)c1` (stereo unspecified) is lower in “% Inhibition” value: 8% for the first, 6% for the second.

First: C[n+]1ccc(-c2ncc(-c3ccccc3)o2)c2ccccc21
Second: Cc1n(CC(=O)c2ccccc2)c2ccccc2[n+]1CC(=O)c1ccccc1
The “% Inhibition” value of the first is lower: 62% for the first, 66% for the second.

First: Cc1cc(F)c(C(=O)Nc2nc(-c3cnn(C)c3)cs2)cc1F
Second: CC(=O)c1nc2cc(F)c(N3CCOCC3)cc2nc1C
The “% Inhibition” value of the first is higher: -4% for the first, -13% for the second.

Compared with `O=C(NCc1cccc(C(F)(F)F)c1)c1csc(C(=O)NC2CCCC2)n1`, `O=C(NC1CCCC1)c1n[nH]c(=O)c2ccccc12` is higher in “% Inhibition” value: -3% for the first, 7% for the second.

Going from `Cc1ccccc1N1C2=CCCCCN2C[C@]1(O)c1ccc(Br)cc1` to `COc1ccc(C2=CN(CC(=O)c3ccc(Cl)cc3)C3=CCCCCN23)cc1`, the “% Inhibition” value rises from 14% to 41%.

First: COC1CCC(CC(=O)N[C@H]2CC(=O)N(c3ccccc3)C2)CC1 (stereo partly specified)
Second: CCc1cc(C(=O)N2CCC[C@H](C)C2)c2c(C3CC3)nn(-c3ccccc3)c2n1
The “% Inhibition” value of the first is higher: 10% for the first, 4% for the second.

First: O=S(=O)(c1cccc(F)c1)c1cnc2c(F)cccc2c1-c1cccc(F)c1
Second: O=C(Nc1ccn(Cc2cccnc2)n1)c1ccc(-c2ccccc2F)o1
The “% Inhibition” value of the first is lower: -3% for the first, 6% for the second.

First: COc1ccc(-c2nn(-c3ccccc3)c(O)c2C(c2ccc(C(=O)O)cc2)c2c(-c3ccc(OC)cc3)nn(-c3ccccc3)c2O)cc1
Second: Cc1nn(-c2ccccn2)c(O)c1C(c1ccccc1)c1c(C)nn(-c2ccccn2)c1O
The “% Inhibition” value of the first is lower: 4% for the first, 86% for the second.

Compared with `Cc1ccc(S(=O)(=O)N2CCCC(=O)c3ccccc32)cc1`, `Cc1ccc2c(c1)c1c(n2S(=O)(=O)c2ccc(C(C)(C)C)cc2)CCCN(C)C1` is higher in “% Inhibition” value: 0% for the first, 94% for the second.

First: Cc1ccc(S(=O)(=O)N2CCN(S(C)(=O)=O)C2)cc1
Second: C[C@@H](CNS(=O)(=O)c1ccco1)N(C)S(=O)(=O)c1ccco1
The “% Inhibition” value of the first is lower: -3% for the first, 4% for the second.

First: CCC1(CC)NC(=O)N(CC(=O)Nc2cccc(CC(=O)OC)n2)C1=O
Second: CCC(=O)Nc1ccc(Oc2c(C)c(C(=O)O)nn2-c2ccccc2CC)c(S(=O)(=O)NCC(C)C)c1
The “% Inhibition” value of the first is lower: -20% for the first, 9% for the second.

Going from `c1ccc(CNc2ncnc3c2cnn3-c2ccccn2)cc1` to `O=C(N[C@@H]1CN(Cc2ccccn2)CCC[C@H]1O)c1ccc(OCc2ccccc2)cc1`, the “% Inhibition” value rises from 7% to 42%.

Compared with `CN(CCN)c1ccc(Br)cc1C#N`, `CCc1ccc2ncc(C(=O)c3ccc(Cl)cc3)c(O)c2c1` is lower in “% Inhibition” value: 9% for the first, 1% for the second.

Going from `COc1ccc(C(=O)CN2C=CCC=C2c2nc(-c3ccc(Cl)cc3)cs2)cc1` to `O=C(CN1C=CCC=C1c1nc(-c2ccc(Br)cc2)cs1)c1ccccc1`, the “% Inhibition” value falls from 73% to 46%.

Compared with `COc1ccc(C(=O)N2c3ncnn3C(c3ccccc3)CC2c2ccc(C)cc2)cc1OC` (stereo unspecified), `COc1ccc(C2CC(c3ccccc3)N(C(C)=O)c3ncnn32)cc1` (stereo unspecified) is lower in “% Inhibition” value: 98% for the first, -7% for the second.

First: COc1ccc(C(=O)Nc2nnc([C@H]3CC(=O)N(c4ccc(C)cc4)C3)o2)cc1OC
Second: COc1ccc(-c2cc3c(N4CCN(Cc5ccc6c(c5)OCO6)CC4)nccn3n2)cc1OC
The “% Inhibition” value of the first is lower: -19% for the first, -2% for the second.

First: O=C(NCCCn1ncc2c(Cl)cccc21)C1CCC1
Second: COc1ccc(CN2CCC(C(=O)NCCCN3CCOCC3)CC2)c(OC)c1
The “% Inhibition” value of the first is lower: 8% for the first, 9% for the second.

Going from `CCc1ccc(NC(=O)Cc2c(C)nc3nc(-c4ccccc4C)nn3c2C)cc1` to `COC(=O)C1=C(C(=O)OC)SC(=C2C(=S)C(C)(C)N(C(=O)COc3ccc4ccccc4c3)c3ccccc32)S1`, the “% Inhibition” value rises from 3% to 7%.

Going from `C[C@H](NS(C)(=O)=O)C(=O)NC(C)(C)Cc1ccccc1Cl` to `CC(C)(C)OC(=O)NS(=O)(=O)NCc1ccccc1`, the “% Inhibition” value rises from 2% to 4%.

First: CCOCC(=O)Nc1ccc(OC(F)(F)F)cc1
Second: O=C(CC(F)(F)F)NCc1ccccn1
The “% Inhibition” value of the first is higher: -14% for the first, -21% for the second.

Going from `Cc1ccccc1N1C(O)=Nc2ccccc2S1(=O)=O` to `O=C(c1ccc2ccccc2c1)N1CCC[C@H]1c1nc2ccccc2s1`, the “% Inhibition” value rises from -19% to 11%.

Compared with `Cc1nnc(Cn2nnc(C(=O)NCC3(CC(C)C)CCC3)c2C)o1`, `Cc1nnc(-c2cnn(C)c2N)n1C[C@H]1CCCO1` is higher in “% Inhibition” value: -24% for the first, 9% for the second.

Going from `c1ccc(-c2nnc3nc(N4CCOCC4)nc(N4CCOCC4)n23)cc1` to `CCc1ccc(C(=O)N2CCCN(c3nc(C4CCOCC4)nc4c3cnn4-c3ccccc3)CC2)cc1`, the “% Inhibition” value falls from 6% to -7%.

Compared with `Cc1cc(CNC(=O)c2csc(=O)[nH]2)n(C)n1`, `Cc1cc(C)n(C(=O)Cn2nc(C(F)F)cc2C)n1` is lower in “% Inhibition” value: 12% for the first, 11% for the second.

Compared with `O=C(NCCc1cccs1)c1cnn2c(-c3ccc4c(c3)OCO4)ccnc12`, `O=C(NCc1ccco1)c1ccc2c(c1)OCO2` is higher in “% Inhibition” value: -8% for the first, -7% for the second.

Going from `CCCn1ccnc1-c1cn(Cc2cc3ccccc3[nH]2)nn1` to `c1ccc(Oc2ccc(CNCc3nnc4n3CCCCC4)o2)cc1`, the “% Inhibition” value falls from 54% to 9%.

First: Cn1n[n+](CCCCC(Cl)(Cl)Cl)c2ccccc21
Second: O=C(N[C@@H](N1CCCCC1)C(Cl)(Cl)Cl)c1ccc(Cl)cc1
The “% Inhibition” value of the first is higher: 52% for the first, 0% for the second.

Compared with `CCC(CC)(NCC(=O)NC1CC1)c1ccc(Cl)cc1`, `O=C(NCCN1CCCC1)c1ccc2nc(-c3ccc(Cl)cc3)cn2c1` is higher in “% Inhibition” value: -1% for the first, 70% for the second.

Going from `COC(=O)[C@H](C)N(C(=O)CO)c1c(C)cccc1C` to `Cc1ccccc1[C@H](CC(=O)O)NC(=O)C(F)(F)F`, the “% Inhibition” value rises from 10% to 16%.

First: O=C(c1nnn(-c2ccccc2Cl)c1-c1cccnc1)N1CCC(Cc2ccccc2)CC1
Second: O=C(Nc1cccnc1)c1ccc(-c2ccc(Cl)c(Cl)c2)o1
The “% Inhibition” value of the first is lower: -8% for the first, 89% for the second.

Compared with `COc1cccc(NC(=O)Nc2ccc3c(c2)NC(=O)C(C)(C)O3)c1`, `O=C(CCC(=O)Nc1cccnc1)NCc1ccc2c(c1)OCO2` is higher in “% Inhibition” value: -4% for the first, 6% for the second.

First: Cc1sc2ncnc(N3CCCCC3)c2c1C(=O)NCc1cccc(Cl)c1
Second: Cc1c(Cl)cccc1C(=O)N1CCC[C@H](Cn2cncn2)C1
The “% Inhibition” value of the first is higher: 10% for the first, 1% for the second.

Compared with `N=C1CCCN1c1c(Cl)cccc1Cl`, `O=C(NCCN1CCCC1)c1ccc2c(c1)OCCO2` is lower in “% Inhibition” value: 5% for the first, -7% for the second.

First: O=C(O)c1ccc(N(C(=O)c2ccc3c(c2)OCO3)C(=O)c2ccc3c(c2)OCO3)cc1O
Second: O=C(Nc1ccc2c(c1)OCO2)c1c(-c2ccc(Cl)cc2)nc2n1CCS2(=O)=O
The “% Inhibition” value of the first is higher: 15% for the first, 6% for the second.

Compared with `CCOC(=O)C1CCC(CN(Cc2ccc(OC)cc2)S(=O)(=O)c2cc(C(=O)Nc3ccc(OCC)cc3)ccc2F)CC1` (stereo unspecified), `Cc1nc(CNS(=O)(=O)Cc2ccc(F)c(Cl)c2)sc1C` is lower in “% Inhibition” value: 6% for the first, 3% for the second.

Going from `CN1CCN(c2nc(O)c3c(n2)NC(=O)C[C@H]3c2c(F)cccc2Cl)CC1` to `Cc1cc(NC(=O)[C@@H](c2ccccc2)N2CCCCC2=O)sn1`, the “% Inhibition” value rises from -6% to 1%.

First: CC(CNc1ccccn1)N1CCOCC1C (stereo unspecified)
Second: COCc1cnc(NC(=O)NC2(c3ncccn3)CCOCC2)s1
The “% Inhibition” value of the first is lower: 0% for the first, 10% for the second.

Going from `C#C[C@H](C)OC(=O)c1cccc(Nc2cnccn2)c1` to `CCNC(=O)NCCOC(=O)Cc1cc(Cl)cc2c1OCC2`, the “% Inhibition” value falls from 10% to -1%.

`O=c1ccn2c(n1)O[C@H]1[C@H](OC3CCCCO3)[C@@H](COC3CCCCO3)O[C@H]12` (stereo partly specified) was tested, and the “% Inhibition” value was -17%.
